In PubChem BioAssay (Tox21):
Values joined by “and” are separate entries in the source; they are usually repeats but may differ in a detail not shown here. Equal entries are not always repeated. Inconclusive results are not listed. Entries that show only a call come without a potency. Where a structure was tested more than once in an assay, its records may differ in their call. Active and inactive are the calls of the source. Unless noted, calls follow the shape of the full dose curve.

What was measured:
[1] = Nuclear factor erythroid 2-related factor 2/antioxidant responsive element (Nrf2/ARE) small molecule agonists: qHTS cell viability counter screen in human keratinocytes (AID 1919968; active = well fitted curve in the direction sought with a large enough effect in the repeat runs; an effect the other way counts as inactive or inconclusive; also: nearly all actives have a fitted effect of over 55% in size)
Procedure, shortened: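 Seed 1,500 KeratinoSens cells per well, then incubate 5 h at 37 C/5% CO2. Add compounds in DMSO and incubate 23 h. Add CellTiter-Fluor, wait 1 h and read fluorescence.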

[2] = Nuclear factor erythroid 2-related factor 2/antioxidant responsive element (Nrf2/ARE) small molecule agonists: luciferase reporter gene qHTS assay in human keratinocytes (AID 1919969); also: nearly all actives have a fitted effect of over 35% in size; also: potency is read from the fitted curve at half-maximal effect
[3] = target: Gonadotropin-releasing hormone receptor (Homo sapiens) (UniProt P30968); test: Human gonadotropin-releasing hormone receptor (GnRHR) small molecule agonists, calcium flux assay in GnRHR-HEK293 cells (AID 1920063); also: nearly all actives have a fitted effect of over 35% in size
Sequence of Gonadotropin-releasing hormone receptor (Homo sapiens) (P30968 whole entry, looked up): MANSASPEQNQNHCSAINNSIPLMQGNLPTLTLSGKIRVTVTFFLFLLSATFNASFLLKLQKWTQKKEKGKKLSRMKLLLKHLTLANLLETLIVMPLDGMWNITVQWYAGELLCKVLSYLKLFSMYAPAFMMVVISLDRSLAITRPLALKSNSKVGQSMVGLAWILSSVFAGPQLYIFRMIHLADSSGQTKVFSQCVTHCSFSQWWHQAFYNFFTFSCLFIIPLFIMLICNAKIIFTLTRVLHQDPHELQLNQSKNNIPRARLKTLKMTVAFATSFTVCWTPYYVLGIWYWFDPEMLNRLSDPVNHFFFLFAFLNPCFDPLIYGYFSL
Procedure, shortened: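 Cells: HEK293 stably expressing human GnRHR. Steps: overnight (18 h) culture, 1 h calcium dye loading at 37 C, compound addition, kinetic fluorescence read at 480/540 nm. Each compound tested at 15 concentrations in triplicate.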

[4] = G protein-coupled receptor (GPCR) small molecule agonists, calcium flux assay: HEK293 wild type cell line counter screen (AID 1920065)
Procedure, shortened: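 Counter-screen of the Tox21 10K library for non-specific calcium release: dye-loaded cells received compounds in DMSO and were monitored by kinetic fluorescence (480/540 nm, 3 min). Fifteen concentrations, run in triplicate.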

[5] = p53 small molecule agonists, cell-based qHTS assay with human liver microsomes (AID 1963577)
Procedure, shortened: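 p53RE-bla reporter cells were pre-incubated 5 h at 37 C, then treated with compounds plus human liver microsomes (0.5 mg/mL final) and NADPH (0.5 mg/mL final) for 16 h at 37 C. Beta-lactamase activity was read by LiveBLAzer fluorescence after 2 h at room temperature.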

[6] = p53 small molecule agonists, cell-based qHTS assay with human liver microsomes: qHTS cell viability counter screen (AID 1963579); also: nearly all actives have a fitted effect of over 45% in size
Procedure, shortened: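 p53RE-bla cells (4,000/well) were pre-incubated 5 h at 37 C, then given compounds in DMSO plus human liver microsomes (0.5 mg/mL final) and NADPH (0.5 mg/mL final) for 16 h at 37 C. Viability was read by CellTiter-Glo luminescence.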

[7] = p53 small molecule agonists, cell-based qHTS assay with rat liver microsomes: qHTS cell viability counter screen (AID 1963580); also: nearly all actives have a fitted effect of over 45% in size
Procedure, shortened: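 In HCT-116 cells carrying a p53 response element-bla reporter, compounds were metabolically activated in situ by rat liver microsomes with NADPH over 16 h. Cell ATP content then served as the cytotoxicity measure.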

[8] = p53 small molecule agonists, cell-based qHTS assay: qHTS cell viability counter screen (AID 1963581); also: nearly all actives have a fitted effect of over 45% in size
Procedure, shortened: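 Cells: HCT-116 with p53 response element-driven beta-lactamase. Treatment: 16 h, 37 C, compounds in DMSO. Read: CellTiter-Glo luminescence after 30 min RT.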

[9] = p53 small molecule agonists, cell-based qHTS assay (AID 1963582; active = well fitted activation curve with a large enough effect in the signal ratio in the repeat runs, not every such curve was filed as active; the % refers to the signal ratio)
Procedure, shortened: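 Quantitative HTS in p53RE-bla cells: after a 5 h settling period, compounds delivered in DMSO were left on cells for 16 h at 37 C, and reporter induction was measured as fluorescence following 2 h substrate loading.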

[10] = target: 5-hydroxytryptamine receptor 2A (Homo sapiens) (UniProt P28223); test: 5-hydroxytryptamine receptor 2A (HTR2A) small molecule antagonists, cell-based qHTS assay (AID 1963586); also: nearly all actives have a fitted effect of over 45% in size; also: potency is read from the fitted curve at half-maximal effect
Sequence of 5-hydroxytryptamine receptor 2A (Homo sapiens) (P28223 whole entry, looked up): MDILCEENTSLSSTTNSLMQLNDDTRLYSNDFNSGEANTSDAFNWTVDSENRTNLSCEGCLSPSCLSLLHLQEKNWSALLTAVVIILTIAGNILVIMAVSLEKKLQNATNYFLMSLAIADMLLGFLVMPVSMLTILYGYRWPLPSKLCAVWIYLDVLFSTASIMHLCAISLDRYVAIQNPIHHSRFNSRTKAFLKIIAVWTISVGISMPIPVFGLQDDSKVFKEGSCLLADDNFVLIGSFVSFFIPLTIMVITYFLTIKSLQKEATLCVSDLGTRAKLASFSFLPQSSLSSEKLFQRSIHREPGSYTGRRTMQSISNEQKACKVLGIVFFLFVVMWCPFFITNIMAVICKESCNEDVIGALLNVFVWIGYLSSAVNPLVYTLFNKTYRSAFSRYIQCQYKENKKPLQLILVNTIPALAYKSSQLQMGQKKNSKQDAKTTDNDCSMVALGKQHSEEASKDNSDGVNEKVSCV
Procedure, shortened: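 Antagonist-mode intracellular calcium assay: DOI (4 nM) added after 5 min compound pre-incubation at room temperature to dye-loaded HTR2A-CHO cells. Fluorescence followed for 3 min, sampled every second.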

[11] = target: 5-hydroxytryptamine receptor 2A (Homo sapiens) (UniProt P28223); test: 5-hydroxytryptamine receptor 2A (HTR2A) small molecule agonists, cell-based qHTS assay (AID 1963587); also: nearly all actives have a fitted effect of over 30% in size; also: potency is read from the fitted curve at half-maximal effect
Procedure, shortened: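 HTR2A-CHO cells, plated 18 h at 37 C/5% CO2, dye-loaded 1 h at 37 C; compounds in DMSO added by pin tool (agonist mode). Intracellular calcium flux read as kinetic fluorescence on FDSS over 2 min at 1 s intervals.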

[12] = target: Muscarinic acetylcholine receptor M1 (Homo sapiens) (UniProt P11229); test: Cholinergic receptor muscarinic 1 (CHRM1) small molecule antagonists, cell-based qHTS assay (AID 1963588); also: nearly all actives have a fitted effect of over 40% in size; also: potency is read from the fitted curve at half-maximal effect
Sequence of Muscarinic acetylcholine receptor M1 (Homo sapiens) (P11229 whole entry, looked up): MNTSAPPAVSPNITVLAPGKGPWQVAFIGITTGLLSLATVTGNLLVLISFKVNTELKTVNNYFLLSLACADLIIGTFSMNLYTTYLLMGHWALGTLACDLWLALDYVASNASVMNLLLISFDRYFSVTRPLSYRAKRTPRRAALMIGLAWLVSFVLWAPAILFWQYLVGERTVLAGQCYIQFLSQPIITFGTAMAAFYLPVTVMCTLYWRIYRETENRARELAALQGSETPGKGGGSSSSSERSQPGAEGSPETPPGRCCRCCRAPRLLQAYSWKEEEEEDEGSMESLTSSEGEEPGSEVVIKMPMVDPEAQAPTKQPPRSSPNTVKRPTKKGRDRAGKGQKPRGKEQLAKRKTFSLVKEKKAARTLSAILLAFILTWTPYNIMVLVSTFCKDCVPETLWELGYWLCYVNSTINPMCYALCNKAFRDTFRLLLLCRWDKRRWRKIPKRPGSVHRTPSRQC
Procedure, shortened: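 CHRM1-CHO calcium-flux assay, antagonist mode. Cells were seeded 18 h, dye-loaded 1 h at 37 C and given compound for 5 min at RT, then acetylcholine was added at 50nM. FDSS fluorescence was read 3 min; 15 concentrations, three runs.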

[13] = target: Muscarinic acetylcholine receptor M1 (Homo sapiens) (UniProt P11229); test: Cholinergic receptor muscarinic 1 (CHRM1) small molecule agonists, cell-based qHTS assay (AID 1963589); also: nearly all actives have a fitted effect of over 35% in size
Procedure, shortened: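 Agonist-mode qHTS in CHO cells stably carrying human muscarinic M1. Intracellular calcium is tracked by fluorescence every second after compound transfer; each compound runs at 15 concentrations in three independent runs.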

[14] = cAMP Responsive Elements (CRE) small molecule agonists, cell-based qHTS assay (AID 1963590)
Procedure, shortened: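 Agonist mode qHTS in CRE-bla HEK 293T cells: compounds dosed from DMSO for 3 h at 37 C/5% CO2, followed by LiveBLAzer B/G FRET substrate for 2 h at room temperature.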

[15] = cAMP Responsive Elements (CRE) small molecule antagonists, cell-based qHTS assay (AID 1963591; active = well fitted inhibition curve with a large enough effect in the signal ratio in the repeat runs, not every such curve was filed as active; the % refers to the signal ratio)
Procedure, shortened: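 Antagonist mode: test compounds are co-incubated with the adenylyl cyclase activator NKH477 (0.25 uM final) on CRE-bla HEK293T cells for 3 h at 37 °C, followed by LiveBLAzer substrate loading.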

[16] = target: Beta-2 adrenergic receptor (Homo sapiens) (UniProt P07550); test: Adrenergic beta2 receptor (ADRB2) small molecule antagonists, cell-based qHTS assay (AID 1963592); also: series mostly up to about 92 µM; nearly all actives have a fitted effect of over 50% in size
Sequence of Beta-2 adrenergic receptor (Homo sapiens) (P07550 whole entry, looked up): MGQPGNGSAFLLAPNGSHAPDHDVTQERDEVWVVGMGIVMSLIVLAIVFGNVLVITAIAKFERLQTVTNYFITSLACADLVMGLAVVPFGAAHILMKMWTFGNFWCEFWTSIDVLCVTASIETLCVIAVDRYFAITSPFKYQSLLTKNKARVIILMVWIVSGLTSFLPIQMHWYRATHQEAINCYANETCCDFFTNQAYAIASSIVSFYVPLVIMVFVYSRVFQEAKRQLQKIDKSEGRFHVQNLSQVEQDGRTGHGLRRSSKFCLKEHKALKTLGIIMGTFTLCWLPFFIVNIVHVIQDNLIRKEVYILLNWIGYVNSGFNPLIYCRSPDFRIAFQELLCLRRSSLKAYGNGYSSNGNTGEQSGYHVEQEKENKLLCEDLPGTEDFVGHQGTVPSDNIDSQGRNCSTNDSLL
Procedure, shortened: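 Cells (CHO, stable ADRB2 overexpression) incubated 18-20hr at 37C; compounds added from DMSO; agonist mix (1nM isoproterenol, 100uM IBMX, 25uM Ro-20-1724) added; 0.5hr RT; d2-cAMP and anti-cAMP-cryptate added; 1hr RT; 665/615 nm read.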

[17] = target: D(2) dopamine receptor (Homo sapiens) (UniProt P14416); test: Dopamine D2 receptor (DRD2) small molecule agonists, cell-based qHTS assay (AID 1963594); also: nearly all actives have a fitted effect of over 35% in size
Sequence of D(2) dopamine receptor (Homo sapiens) (P14416 whole entry, looked up): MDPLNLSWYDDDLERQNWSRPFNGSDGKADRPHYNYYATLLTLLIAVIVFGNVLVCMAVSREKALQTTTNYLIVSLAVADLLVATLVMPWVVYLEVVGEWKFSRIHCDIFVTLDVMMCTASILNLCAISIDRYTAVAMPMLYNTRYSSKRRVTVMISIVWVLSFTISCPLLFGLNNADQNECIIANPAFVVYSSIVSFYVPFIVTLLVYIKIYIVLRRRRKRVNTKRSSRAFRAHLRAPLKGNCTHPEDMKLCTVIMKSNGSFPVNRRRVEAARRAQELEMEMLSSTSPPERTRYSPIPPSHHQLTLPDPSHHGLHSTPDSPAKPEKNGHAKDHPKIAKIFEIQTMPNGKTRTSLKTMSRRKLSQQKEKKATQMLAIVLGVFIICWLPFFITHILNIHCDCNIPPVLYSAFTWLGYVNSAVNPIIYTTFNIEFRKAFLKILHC
Procedure, shortened: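 HEK293 cells stably expressing DRD2 were cultured 24 h at 37 C, then given Ro20-1724 (0.1 mM final) and compounds for 10 min at room temperature. NKH477 (200nM) was then added for 30 min. cAMP was read by HTRF.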

[18] = target: D(2) dopamine receptor (Homo sapiens) (UniProt P14416); test: Dopamine D2 receptor (DRD2) small molecule antagonists, cell-based qHTS assay (AID 1963595; active = well fitted inhibition curve with a large enough effect in the signal ratio in the repeat runs, with a control signal flat; the % refers to the signal ratio)
Procedure, shortened: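 HTRF cAMP read-out at 665 and 620 nm emission (340 nm excitation). Antagonist mode: compounds were tested against 12 nM quinpirole in DRD2-HEK293 cells, with 200 nM NKH477 raising cAMP and 0.1 mM Ro20-1724 blocking its breakdown.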

[19] = target: KiSS-1 receptor (Homo sapiens) (UniProt Q969F8); test: Human kisspeptin (KISS1R) small molecule agonists, calcium flux assay in KISS1R-HEK293 cells (AID 1920064; active = well fitted curve in the direction sought with a large enough effect in the repeat runs; an effect the other way counts as inactive or inconclusive)
Sequence of KiSS-1 receptor (Homo sapiens) (Q969F8 whole entry, looked up): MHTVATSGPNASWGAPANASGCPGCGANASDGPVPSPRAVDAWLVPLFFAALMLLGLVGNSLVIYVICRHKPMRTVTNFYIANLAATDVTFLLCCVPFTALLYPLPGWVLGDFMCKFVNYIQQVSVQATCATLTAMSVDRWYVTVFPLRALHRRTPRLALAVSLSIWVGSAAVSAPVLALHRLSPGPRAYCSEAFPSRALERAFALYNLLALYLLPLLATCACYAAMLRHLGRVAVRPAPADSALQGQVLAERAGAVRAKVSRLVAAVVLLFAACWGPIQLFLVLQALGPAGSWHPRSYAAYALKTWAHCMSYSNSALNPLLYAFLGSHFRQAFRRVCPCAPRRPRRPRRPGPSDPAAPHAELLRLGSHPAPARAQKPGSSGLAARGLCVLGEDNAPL
Procedure, shortened: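 Cells plated and incubated 18 h; dye added, 1 h at 37 C; compounds in DMSO pinned in; signal read at 480/540 nm every second for 3 min. Each compound tested at 15 concentrations in triplicate.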

[20] = target: Beta-2 adrenergic receptor (Homo sapiens) (UniProt P07550); test: Adrenergic beta2 receptor (ADRB2) small molecule agonists, cell-based qHTS assay (AID 1963593);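 also: CHO cells stably overexpressing human ADRB2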
Procedure, shortened: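 CHO cells stably over-expressing ADRB2 were plated overnight at 37C, then dosed with compounds plus a stimulation mix containing 100uM IBMX and 25uM Ro-20-1724 for 0.5hr at room temperature. cAMP was measured by HTRF competition, 1hr.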

Structure (SMILES) | Potency [1] | Potency [2] | Potency [3] | Potency [4] | Potency [5] | Potency [6] | Potency [7] | Potency [8] | Potency [9] | Potency [10] | Potency [11] | Potency [12] | Potency [13] | Potency [14] | Potency [15] | Potency [16] | Potency [17] | Potency [18] | Potency [19] | Potency [20]
OC[C@@H](O)[C@@H](O[C@@H]1O[C@H](CO)[C@H](O)[C@H](O)[C@H]1O)[C@H](O)[C@@H](O)CO | inactive | inactive | inactive | inactive | inactive | inactive | inactive | inactive | inactive | inactive | inactive | inactive | inactive | inactive | inactive | inactive | inactive | inactive | – | –
c1ccc2cc3c(ccc4ccccc43)cc2c1 | inactive | 9.72 µM (active) and 9.69 µM (active) | inactive | inactive | inactive | inactive | inactive | – | inactive | inactive | inactive | inactive | inactive | inactive | inactive | inactive | inactive | inactive | – | –
C1CNCCN1 | inactive | inactive | inactive | – | – | inactive | inactive | inactive | inactive | inactive | inactive | 4.86 µM (active) and inactive | inactive | inactive | inactive | inactive | inactive | inactive | inactive | inactive
Cc1cccc2n[nH]nc12 | inactive | inactive | inactive | – | – | inactive | inactive | inactive | inactive | inactive | – | inactive | inactive | inactive | inactive | inactive | – | inactive | inactive | inactive
CC(C)=CCCC(C)CCO (centres undefined) | inactive | inactive | inactive | inactive | inactive | inactive | inactive | inactive | inactive | inactive | inactive | inactive | inactive | inactive | inactive | – | inactive | inactive | – | –
CCCCCCC(C)(C)S | inactive | inactive | inactive | – | – | inactive | inactive | inactive | – | inactive | inactive | inactive | inactive | inactive | – | inactive | inactive | inactive | inactive | inactive
CCCCCCCCCCCCCCCCO | inactive | inactive | inactive | – | – | inactive | – | inactive | – | inactive | inactive | inactive | inactive | inactive | inactive | inactive | inactive | inactive | inactive | inactive
CCCCCCCCCCCCO | inactive | inactive and 67.8 µM (active) | inactive | inactive | inactive | inactive | inactive | inactive | inactive | inactive | – | inactive | inactive | inactive | – | inactive | inactive | inactive | – | inactive
CCCOCC(C)O (centres undefined) | inactive | inactive | inactive | – | – | inactive | inactive | inactive | – | inactive | inactive | inactive | inactive | – | inactive | inactive | – | inactive | inactive | inactive
CCCCCCCCCCC=CC1CC(=O)OC1=O (centres undefined) | inactive | inactive | inactive | inactive | inactive | – | inactive | inactive | – | inactive | inactive | inactive | inactive | inactive | inactive | inactive | inactive | inactive | – | –
O=C(/C=C/C=C/c1ccc2c(c1)OCO2)N1CCCCC1 | inactive | inactive and 2.73 µM (active) | inactive | inactive | inactive | inactive | inactive | inactive | inactive | – | 6.18 µM (active) and inactive | inactive | inactive | inactive | inactive | inactive | inactive | inactive | – | –
O=C(O)/C=C\C(=O)O | inactive | inactive | inactive | – | – | – | – | – | – | 27.5 µM (active) and 3.75 µM (active) and inactive | inactive | inactive | inactive | inactive | inactive | inactive | inactive | inactive | inactive | inactive
O=C1c2c(O)cccc2Cc2cccc(O)c21 | inactive | inactive | inactive | inactive | inactive | inactive | inactive | – | inactive | inactive | inactive | – | inactive | inactive | inactive | inactive | inactive | inactive | – | inactive
